Inconclusive results are not listed. Activity calls are given as the source filed them. The call rests on the fitted dose curve; in most records, active means well fitted cell-killing curve with a large enough effect; inconclusive means small, poorly fitted or top-dose-only effect, or effect the other way; inactive means no such curve, though single readings can be large or run the other way. Non-standard residues stand in square brackets, D forms with d. Residues, ends and D or L forms follow the SMILES beside them. *: point of attachment. Nva = CCC[C@H](N)C(=O)O; Cbz = O=C(OCc1ccccc1)*
Experiment: qHTS of pediatric cancer cell lines to identify multiple opportunities for drug repurposing: Confirmatory screen for RD cells (AID 1347124);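 further: cells exposed to compound for 48 h before viability readout; nearly all actives have a fitted effect of over 65% in size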
Conditions: RD rhabdomyosarcoma cell viability; series mostly up to 45.9 µM; activity change, negative = cytotoxic: at the top concentration
Summary of the method: (§1)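 Cells (500-1,000/well) in growth media were settled 5 h at 37 degrees C, then given compounds for 48 h. Viability was read as CellTiter-Glo luminescence. Primary runs used MIPE at 11 points (0.78 nM-46 µM) and NPC at 8 points (0.59 nM-46 µM); follow-ups used 11 points.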
With `Cc1ncc(-c2ccnc(Nc3ccc(S(C)(=O)=O)cc3)n2)n1C(C)C` the Potency was 5.22 µM (active). With `O=C(C=CC=Cc1ccc2c(c1)OCO2)N1CCCCC1` the “activity change, negative = cytotoxic” value was 12.2% (inactive). In the case of `C[C@H](NCc1ccc2c(c1)nc(NC(=O)c1ccc(-c3cn[nH]c3)s1)n2CCc1ccccc1)C(C)(C)C`, the Potency is reported as 1.17 µM (active). For `CCCCC(=O)O[C@]1(C(=O)CO)[C@@H](C)C[C@H]2[C@@H]3CCC4=CC(=O)C=C[C@]4(C)[C@@]3(F)[C@@H](O)C[C@@]21C`, the “activity change, negative = cytotoxic” value was -2.48% (inactive). For `COC[C@H](NC(=O)c1cnc(C)s1)C(=O)N[C@@H](COC)C(=O)N[C@@H](Cc1ccccc1)C(=O)[C@@]1(C)CO1`, the Potency was 0.0827 µM (active). In the case of `C[C@H]1[C@@H](OC(=O)CCC(=O)O)O[C@@H]2O[C@@]3(C)CC[C@@H]4[C@H](C)CC[C@@H]1[C@@]24OO3`, the Potency is reported as 1.04 µM (active). In the case of `Cn1cc(CNCC2CCN(c3ncc(C(=O)NO)cn3)CC2)c2ccccc21`, the Potency is reported as 0.329 µM (active). In the case of `CC(C(C)N1CC(=O)NC(=O)C1)N1CC(=O)NC(=O)C1` (stereo not given), the “activity change, negative = cytotoxic” value is reported as -17.2% (inactive). In the case of `CC[C@]12C=CCN3CC[C@@]4(c5cc([C@@]6(C(=O)OC)C[C@H]7C[C@@H](C(C)(F)F)CN(Cc8c6[nH]c6ccccc86)C7)c(OC)cc5N(C)[C@H]4[C@@](O)(C(=O)OC)[C@H]1OC(C)=O)[C@@H]32`, the “activity change, negative = cytotoxic” value is reported as 26.4% (inactive). In the case of `Oc1cc(-c2nc(-c3ccccc3)[nH]c2-c2ccncc2)ccc1Cl`, the Potency is reported as 16.5 µM (active). For `CCOc1cc2ncc(C#N)c(Nc3ccc(OCc4ccccn4)c(Cl)c3)c2cc1NC(=O)C=CCN(C)C`, the Potency was 2.33 µM (active). In the case of `O=S(=O)(O)CCSSCCS(=O)(=O)O`, the “activity change, negative = cytotoxic” value is reported as 10.4% (inactive). In the case of `CC(C)N1[N]C(=C2C=c3cc(O)ccc3=N2)c2c(N)ncnc21`, the Potency is reported as 11.7 µM (active). With `COC(=O)[C@@H]1[C@H]2C[C@@H]3c4[nH]c5ccccc5c4CCN3C[C@@H]2CC[C@@H]1O` the “activity change, negative = cytotoxic” value was 9.93% (inactive). In the case of `O=C1NC(=O)C(=Cc2ccc3nccc(-c4ccncc4)c3c2)S1`, the Potency is reported as 7.37 µM (active). For `Oc1ccc(-c2ccc(-c3cc(Nc4cccc(CNC5CC5)c4)n[nH]3)cc2)c(O)c1`, the Potency was 5.22 µM (active). For `COc1cccc2c1C(=O)c1c(O)c3c(c(O)c1C2=O)C[C@@](O)(C(=O)CO)C[C@H]3O[C@H]1C[C@H](N)[C@H](O)[C@H](C)O1`, the Potency was 5.22 µM (active). For `CNC(=O)c1ccc(Nc2cc(Nc3ccccc3S(=O)(=O)C(C)C)c3cc[nH]c3n2)nc1`, the Potency was 9.27 µM (active). With `Cc1cnc(Nc2ccc(N3CCN(C)CC3)cc2)nc1Nc1cccc(S(=O)(=O)NC(C)(C)C)c1` the Potency was 7.37 µM (active). With `O=C(O)C[C@H](O)C[C@H](O)C=Cc1c(C2CC2)nc2ccccc2c1-c1ccc(F)cc1` the Potency was 11.7 µM (active). In the case of `CCN(CC)CCNC(=O)c1c(C)[nH]c(C=C2C(=O)Nc3ccc(F)cc32)c1C`, the Potency is reported as 15.1 µM (active). For `C=CC(=O)Nc1cccc(Nc2nc(NC3CCC(N(C)C)CC3)nc3c2ncn3C(C)C)c1` (stereo not given), the Potency was 0.737 µM (active). With `C=C1C(=CC=C2CCC[C@]3(C)[C@@H]([C@H](C)CCCC(C)(C)O)CC[C@@H]23)C[C@@H](O)C[C@@H]1O` the “activity change, negative = cytotoxic” value was 10.9% (inactive). In the case of `CN[C@H]1[C@@H](O)[C@@H]2O[C@@H]3O[C@H](C)CC(=O)[C@]3(O)O[C@@H]2[C@@H](NC)[C@H]1O`, the “activity change, negative = cytotoxic” value is reported as 15% (inactive). With `CCC[C@@H](C=O)NC(=O)[C@H](CC(C)C)NC(=O)[C@H](CC(C)C)NC(=O)OCc1ccccc1` (Cbz-Leu-Leu-[Nva]-aldehyde) the Potency was 1.31 µM (active). With `CC(C)(O)Cn1c(NC(=O)c2ccc(-c3cn[nH]c3)s2)nc2cc(CN3CCOCC3)ccc21` the Potency was 0.827 µM (active). With `COc1cccc2c1C(=O)c1c(O)c3c(c(O)c1C2=O)C[C@@](O)(C(=O)CO)C[C@@H]3O[C@H]1C[C@H](N)[C@@H](O)[C@H](C)O1` the Potency was 3.29 µM (active). For `CC[C@@]1([C@@H]2O[C@@H]([C@H]3O[C@@](O)(CO)[C@H](C)C[C@H]3C)C[C@H]2C)CC[C@H]([C@]2(C)CC[C@]3(C[C@H](O)[C@@H](C)[C@@H]([C@@H](C)[C@@H](OC)[C@H](C)C(=O)O)O3)O2)O1`, the Potency was 2.29 µM (active). With `COc1ccc(C=Cc2cc(OC)c(OC)c(OC)c2)cc1NC(=O)[C@H](N)CO` the Potency was 0.131 µM (active). In the case of `C[C@@]12C(=O)OC(=O)[C@@]1(C)C1CCC2O1`, the Potency is reported as 4.14 µM (active).

Experiment: qHTS of pediatric cancer cell lines to identify multiple opportunities for drug repurposing: Confirmatory screen for Rh30 cells (AID 1347126); further: nearly all actives have a fitted effect of over 55% in size
Conditions: Rh30 rhabdomyosarcoma cell viability; series mostly up to 45.9 µM; activity change, negative = cytotoxic: at the top concentration
Summary of the method: as §1
In the case of `COC[C@H](NC(=O)c1cnc(C)s1)C(=O)N[C@@H](COC)C(=O)N[C@@H](Cc1ccccc1)C(=O)[C@@]1(C)CO1`, the Potency is reported as 0.737 µM (active). With `Cn1cc(CNCC2CCN(c3ncc(C(=O)NO)cn3)CC2)c2ccccc21` the Potency was 0.293 µM (active). With `CC(C(C)N1CC(=O)NC(=O)C1)N1CC(=O)NC(=O)C1` (stereo not given) the “activity change, negative = cytotoxic” value was -14.2% (inactive). For `Oc1cc(-c2nc(-c3ccccc3)[nH]c2-c2ccncc2)ccc1Cl`, the Potency was 1.31 µM (active). In the case of `CCOc1cc2ncc(C#N)c(Nc3ccc(OCc4ccccn4)c(Cl)c3)c2cc1NC(=O)C=CCN(C)C`, the Potency is reported as 5.85 µM (active). In the case of `COC(=O)[C@@H]1[C@H]2C[C@@H]3c4[nH]c5ccccc5c4CCN3C[C@@H]2CC[C@@H]1O`, the “activity change, negative = cytotoxic” value is reported as 12.8% (inactive). For `O=C(O)C[C@H](O)C[C@H](O)C=Cc1c(C2CC2)nc2ccccc2c1-c1ccc(F)cc1`, the Potency was 2.33 µM (active). In the case of `CCN(CC)CCNC(=O)c1c(C)[nH]c(C=C2C(=O)Nc3ccc(F)cc32)c1C`, the Potency is reported as 12 µM (active). In the case of `CN[C@H]1[C@@H](O)[C@@H]2O[C@@H]3O[C@H](C)CC(=O)[C@]3(O)O[C@@H]2[C@@H](NC)[C@H]1O`, the “activity change, negative = cytotoxic” value is reported as 2.08% (inactive). With `CCC[C@@H](C=O)NC(=O)[C@H](CC(C)C)NC(=O)[C@H](CC(C)C)NC(=O)OCc1ccccc1` (Cbz-Leu-Leu-[Nva]-aldehyde) the Potency was 4.14 µM (active).
On the % scale 0 is the no-effect control and ±100 the full control effect; potency means the concentration at half of the fitted maximal effect.
